SARS PLpro yeast: inhibitors of SARS-CoV papain-like protease in yeast; S. cerevisiae expressing SARS-CoV PLpro, growth rescue; Potency, µM (doses to about 32.9 µM), inactives show at the top dose activity, positive = growth rescue, actives largely listed as activators; 330,000 tested, 0.19% active; further: potency means the concentration at half of the fitted maximal effect; 0% is about no effect; nearly all actives have a fitted effect of over 55% in size
LmPK inh: blocks Leishmania mexicana pyruvate kinase activity; purified LmPK, Kinase-Glo ATP luminescence, 1 h; Potency, µM (doses to about 57.5 µM), for the others: top-dose activity change, negative = inhibition, actives largely listed as inhibitors; 290,000 tested, 0.37% active; AID 1721; active means well fitted curve in the direction sought with a large enough effect; inconclusive means small, poorly fitted or top-dose-only effect, or another doubt; inactive means no such curve, though single readings can be large; an effect the other way counts as inactive or inconclusive; further: potency means the concentration at half of the fitted maximal effect; on the % scale 0 is the no-effect control and ±100 the full control effect
Target sequence (Q27686 whole entry, looked up): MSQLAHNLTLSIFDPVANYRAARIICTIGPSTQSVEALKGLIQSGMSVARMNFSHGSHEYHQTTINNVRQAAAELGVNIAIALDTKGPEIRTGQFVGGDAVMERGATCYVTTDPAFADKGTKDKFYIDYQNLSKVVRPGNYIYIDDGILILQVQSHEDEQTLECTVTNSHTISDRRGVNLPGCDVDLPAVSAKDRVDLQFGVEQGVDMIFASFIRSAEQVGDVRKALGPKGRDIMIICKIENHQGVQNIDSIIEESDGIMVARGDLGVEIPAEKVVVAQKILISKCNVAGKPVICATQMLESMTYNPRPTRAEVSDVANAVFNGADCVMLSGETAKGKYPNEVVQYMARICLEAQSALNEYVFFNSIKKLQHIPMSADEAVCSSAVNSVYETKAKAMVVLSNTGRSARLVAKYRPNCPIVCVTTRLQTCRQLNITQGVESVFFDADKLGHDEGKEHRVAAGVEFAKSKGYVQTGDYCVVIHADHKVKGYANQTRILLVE
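Pyruvate kinase activity monitored as ATP production (luciferase luminescence). Conditions: 0.1 nM enzyme, 0.5 mM PEP, 0.1 mM ADP, 1 h, RT; normalized against uninhibited and no-enzyme wells.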
Tb PYK inh: T. brucei pyruvate kinase inhibition. Potency, µM (top dose mostly 76.8 µM), for inactives: at the top dose activity, negative = inhibition, most hits filed as inhibitors. 410,000 tested, 0.12% active. TbPYK enzyme, Kinase-Glo Plus ATP luminescence, 45 min. AID 624173; active means well fitted curve in the direction sought with a large enough effect; inconclusive means small, poorly fitted or top-dose-only effect, or another doubt; inactive means no such curve, though single readings can be large; an effect the other way counts as inactive or inconclusive; further: potency means the concentration at half of the fitted maximal effect; on the % scale 0 is the no-effect control and ±100 the full control effect; nearly all actives have a fitted effect of over 50% in size
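Quantitative HTS: titrated library compounds versus trypanosomal pyruvate kinase in TEA buffer (pH 7.2) containing KCl, MgCl2, BSA and Tween-20. Reactions were initiated with ADP, 130 uM final. Kinase-Glo Plus luminescence was read after 45 min at RT.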
Cycloheximide cs: affects cycloheximide protein synthesis inhibition readout, counter-screen; cell reporter, cycloheximide protein synthesis inhibition counterscreen; max response, %; 300,000 tested, 12% active; in the data active means max response mostly above about 13%, no sharp cut-off; inactive means mostly below about 14%; further: read at 38.3 µM for the half of the compounds with a filed dose; 0% is about no effect
NS1 inh: inhibitors of influenza NS1 protein function. Potency, µM (series often up to 46.1 µM), for inactives: at the highest dose activity, positive = more growth. 270,000 tested, 0.4% active. AID 2326; further: potency means the concentration at half of the fitted maximal effect; actives are rising curves; nearly all actives have a fitted effect of over 50% in size
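OD600 was taken as the measure of yeast growth restored by compound in an NS1-expressing S. cerevisiae strain. Cells had been washed out of glucose medium and diluted 1:100 into galactose -URA medium, pH 6.0.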
Shiga inhibitor: inhibitors of Shiga toxin in Vero cells; Vero cells, Shiga toxin protein synthesis inhibition reporter; inhibition, % at 38.7 µM; 290,000 tested, 9.2% active; AID 2315; in the data active means inhibition mostly above about 28%, no sharp cut-off; inactive means mostly below about 43%; further: 0% is about no effect
NS1 inh valid: validation of influenza NS1 protein function inhibitors | influenza NS1 function cell assay, 15-point titration | AID 492980 | activity change, negative = inhibition, % at 32.9 µM | shares compounds with NS1 inh | 1,400 tested, under 10 active; further: 0% is about no effect
Flu PR8 replic: reduces influenza A/PR/8/34 replication in MDCK cells | shares compounds with NS1 inh | MDCK infected influenza A/PR/8/34, virus titer TCID50; stronger effect = lower value | virus titer (log TCID50), log10 TCID50 at 5 µM | 95 tested, 30% active; call rule not given here
* marks the source's active call; other numbers are inactive results; i = inactive; ? = inconclusive; . = not tested or not shown; ! = not confirmed by another sample; [ ] = dose if it differs, or a comment. This excerpt belongs to a sample that is enriched for hits. Unless noted, the call rests on the fitted dose curve.

SMILES	SARS PLpro yeast	LmPK inh	Tb PYK inh	Cycloheximide cs	NS1 inh	Shiga inhibitor	NS1 inh valid	others
Cc1cccc(NC(=S)N2CCCCC2)c1	12.0%	-8.2%	4.2%	-1.1	-7.4%	7.8	.
Cc1cc(C)nc(Nc2n[nH]c(COc3ccc4ccccc4c3)n2)n1	4.4%	3.1%	-6.7%	-3.8	2µM*	-9.0	15.4
O=C1NC(=O)C(c2ccccc2[N+](=O)[O-])=C1Nc1ccc(O)c(Cl)c1	-4.2%	0.9%	-10.4%	8.1	35.5µM*!	10.1	-13.0
COc1ccccc1C1CC(=O)Oc2c(C(C)C)ccc(C)c21 (stereo unspecified)	-74.3%	.	0.0%	-0.4	.	i	.
CCc1ccc(-c2cc(C)no2)cc1S(=O)(=O)NCc1ccc(OC)cc1	.	.	-0.8%[15.4 µM]	.	.	.	.
CC1=C(c2ccccc2)C=NNCC1=O	.	.	2.5%	.	.	.	.
CCCCCCN1C[C@H](n2cc(C3CC3)nn2)[C@@H](O)C[C@@H]1c1ccccc1	.	.	-6.1%	.	.	.	.
CNC(=S)N1N=C(c2ccc(Br)cc2)CC1c1ccc(OC)cc1 (stereo unspecified)	-0.5%	0.6%	-10.3%	7.6	22.4µM*	19.3	-32.4
Cc1cccc(CN(CC(=O)N/N=C/c2cccs2)S(=O)(=O)c2ccc(Cl)cc2)c1	-1.5%	2.5%	9.7%	-2.2	8.91µM*	15.8	-31.9
COc1cc(NC(=O)c2[nH]c(C)c(C(C)=O)c2C)cc(OC)c1OC	3.3%	0.9%	-5.5%	-2.7	?	-2.9	.
CC1(C)C(=O)C2(C(=O)NCc3ccccc3)CCC1C2 (stereo unspecified)	0.9%	1.0%	-0.6%	-2.3	20µM*	-6.5	1.3
O=C(COc1ccc(Cl)cc1Cl)NC(=S)N1CCCc2ccccc21	13.5%	3.4%	?	43.4*	10µM*	66.9*	?
CSc1cc(-c2ccc(Cl)cc2)c(C(=O)NN)s1	4.8%	1.9%	-9.0%	1.6	?	17.4	-20.2
O=C(NCCCO)C(=O)NCC(c1ccc2c(c1)OCO2)N1CCN(c2ccc(F)cc2)CC1 (stereo unspecified)	7.6%	-2.5%	-0.6%	3.2	2.24µM*	-13.8	-21.3
CCOc1cc(/C=C2\SC(=Nc3ccccc3)N(c3ccccc3)C2=O)ccc1OCC(=O)O	9.8%	0.4%	-9.4%	-4.4	?	-13.0	-34.9
O=C(Nc1c(C(=O)Nc2ccccc2F)oc2ccccc12)c1cc2ccccc2o1	.	.	4.4%	.	.	.	.
COc1ccccc1NC(=O)Cn1c(=O)n(CCc2c[nH]c3ccccc23)c(=O)c2cccnc21	-1.9%	2.8%	0.8%	7.4	11.2µM*	26.8	25.6
Cc1ccc(S(=O)(=O)N(C)C[C@@H]2OCc3cnnn3CCCC(=O)N([C@H](C)CO)C[C@H]2C)cc1	.	.	3.0%	.	.	.	.
CC(C)C[C@H](N)c1nnc(SCc2ccc(Cl)cc2)o1	1.3%	-4.6%	-1.8%	-2.0	2.6%	-12.7	.
O=C(CSc1nc2ccccc2o1)Nc1cc(C(F)(F)F)ccc1N1CCOCC1	-12.8%	1.6%	-8.3%	-2.6	5.6%	-11.9	.
CNC(=O)Nc1cccc(C(F)(F)F)c1	-81.9%	2.8%	0.5%	11.7	-111.5%	9.8	.
CNC(=O)C1CCC(Cn2c(=O)[nH]c3ccsc3c2=O)CC1 (stereo unspecified)	.	.	-1.4%	.	.	.	.
Cc1ccc(C)c(N2CCN(c3c(CN4CCCC4)c(=O)oc4ccccc34)CC2)c1	.	.	-7.6%	.	.	.	.
O=C(NCC1CCCO1)C(c1cccs1)N(Cc1cccs1)C(=O)c1ccc(-c2ccccc2)[nH]1 (stereo unspecified)	0.8%	-0.3%	-5.0%	8.6	12.6µM*	20.7	-29.7
COc1ccccc1Cc1c(-c2ccccc2)nc2cc(C)c(Br)c(C)n12	.	.	2.0%	.	.	.	.
SMILES	SARS PLpro yeast	LmPK inh	Tb PYK inh	Cycloheximide cs	NS1 inh	Shiga inhibitor	NS1 inh valid	others
COc1ccc(CNC(=O)C2Cc3c(-c4ccc5c(c4)OCO5)ccnc3O2)cc1OC (stereo unspecified)	.	.	0.4%	.	.	.	.
O=C(/C=C/c1ccc(Cl)c([N+](=O)[O-])c1)Nc1ccc(N2CCCC2)cc1	-11.4%	-0.1%	-12.0%	-3.1	?	-6.9	18.1
COc1cc(C(c2c(C(=O)O)[nH]c3ccccc23)c2c(C(=O)O)[nH]c3ccccc23)ccc1OCc1ccccc1	5.1%	-0.8%	2.0%	-1.2	6.31µM*	.	-0.2
O=C(/C(=N/N=C/c1ccc(O)c(O)c1O)c1ccccc1)c1ccccc1	-100.0%	4.2%	-10.3%	6.3	3.16µM*	12.4	?
O=C(NCCOc1ccccc1)C1CCN(C(=O)Nc2ccccc2)CC1	.	.	-0.1%	.	.	.	.
COC(=O)CCCC(=O)N1CCCC(C(=O)c2ccc(OC)cc2C)C1 (stereo unspecified)	0.0%	11.6%	-0.1%	4.7	?	9.1	-10.9
O=C(O)CSc1cnc2ccccc2n1	8.0%	-0.7%	11.2%	13.4	15.8µM*	-1.7	7.1
COc1cc2c(c(OC)c1OC)C(=O)CO2	.	.	2.8%	.	.	.	.
C=CCN1CC[C@]23c4c5ccc(O)c4OC2C(=O)CC[C@@]3(O)C1C5 (stereo partly specified)	-1.5%	-4.5%	-0.5%	-3.4	12.6µM*	0.9	-16.8
CCCn1c(C)cc(C(=O)CSc2nc3ccccc3c(=O)n2Cc2ccco2)c1C	12.8%	1.1%	2.9%	49.3*	8.91µM*	57.0*	-15.2
Cc1c(NC(=O)OCCNC(=O)COc2ccc(Cl)cc2Cl)sc(=S)n1C	-11.8%	3.1%	-2.7%	1.6	?	-8.8	15.0
O=C(Nc1cccnc1)c1cnn2cccnc12	-2.0%	-3.1%	0.9%	-0.5	-5.8%	23.9	.
CCOC(=O)N1CCC2(CC1)OC(=O)C(C)=C2C(=O)NCc1ccc(C)cc1	.	.	-0.7%[15.4 µM]	.	.	.	.
Cc1nn(-c2ccc(N3CCCC3)nn2)c(C)c1CCC(=O)Nc1ccc(F)c(Cl)c1	.	.	5.1%	.	.	.	.
O=C(N/N=C/c1ccccn1)C(O)c1ccccc1 (stereo unspecified)	-3.4%	-0.9%	2.7%	-2.2	2.9%	-15.6	.
CC(C)(C)NC(=O)C(c1ccsc1)N(CCc1ccccc1)C(=O)Cn1nnc2ccccc21 (stereo unspecified)	4.2%	0.8%	-3.8%	-1.4	?	2.5	4.8
CCCCNC(=O)CN(c1cc(C(F)(F)F)ccc1Cl)S(C)(=O)=O	6.8%	0.8%	-6.6%	-4.9	1µM*	12.1	-4.0	Flu PR8 replic=8
Cc1ccc(-n2cc(-c3ccc([N+](=O)[O-])cc3)[nH]c2=S)c(C)c1	3.8%	0.8%	-35.4%	3.5	6.31µM*	12.9	-32.2
O=C(CCCCCN1C(=O)c2cccc3cccc(c23)C1=O)NO	.	.	.	10.9	.	48.5	.
COC(=O)[C@@]1(Cc2ccc(F)cc2)[C@H]2c3cc(C(=O)N4CCCC4)n(Cc4ccc(C(F)(F)F)nc4)c3C[C@H]2CN1C(=O)c1ccccc1	6.5%	2.4%	1.4%	-6.2	11.2µM*	-3.2	3.0

Screening data: PubChem, National Center for Advancing Translational Sciences (NCATS)
